Experimental data taken from PubChem BioAssay (NCATS).
Records with an inconclusive call do not appear. Activity calls are given as the source filed them. Calls come from the whole dose curve; as a rule, active = well fitted inhibition curve with a large enough effect; inconclusive = small, poorly fitted or top-dose-only effect; inactive = flat fitted curve, though single readings scatter.

assay: qHTS profiling for inhibitors of Plasmodium falciparum proliferation (AID 504749); note: nearly all actives have a fitted effect of over 60% in size;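 for activity, negative = inhibition: 0% = DMSO vehicle and full inhibition = artemisinin control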; details: P. falciparum in erythrocytes, SYBR Green DNA, 72 h; at 12.8 µM (top of the series); parasite line A
From the text: NIH National Institute of Allergy and Infectious Diseases [NIAID] NIH Chemical Genomics Center [NCGC] MLPCN Grant: None Assay Provider: Xinzhuan Su, NIAID NCGC Assay Overview: Plasmodium falciparum is a virulent malarial parasite that kills 1-2 million people worldwide each year. Transmitted by mosquitoes, the sporozoite form of the parasite enters the blood stream to infect hepatocytes, where they become merozoites that infect red blood cells (erythrocytes). Within erythrocytes, merozoites begin a […] cycle of growth and division, after which the parasite is released to infect new red blood cells. Gametocytes, which form within erythrocytes as well, circulate in the bloodstream and are ingested by the mosquito, thereby completing the life cycle. To profile malarial isolates for differential chemical responses and to identify inhibitors of malarial growth, an assay that measures P. falciparum growth and replication within erythrocytes was employed. This assay uses a DNA binding fluorescent dye (SYBR Green) to detect parasite DNA following cell lysis. Because mature erythrocytes lack DNA, only Plasmodium-derived DNA is detected.
NCGC Assay Protocol Summary: The SYBR Green viability assay was adapted from a method described previously (Plouffe et al., 2008). For screening 3 ul culture medium was dispensed into 1536 well black clear bottom plates (Aurora Biotechnologies) using a Multidrop Combi (Thermo Fisher Scientific Inc.), 23 nL compounds in DMSO were added by a pin tool (Kalypsys), and 5 ul of erythrocytes infected with P. falciparum (0.3% parasitemia, 2.5% hematocrit final concentration) were added. The plates were incubated at 37 C in a humidified incubator in 5% CO2 for 72 h, and 2 ul lysis buffer (20 mM Tris HCl, 10 mM EDTA, 0.16% saponin, 1.6% triton X, 10X SYBR Green I supplied as 10,000X […] by Invitrogen) was added to each well. The plates were mixed for 25 sec with gentle shaking and incubated overnight at room temperature in the dark. The following morning, fluorescence intensity at 485(14) nm excitation and 535(25) nm emission wavelengths was measured on an EnVision (Perkin Elmer) plate reader. Plate reads were normalized relative to the control inhibitor (0.29 uM artemisinin) and vehicle (DMSO) wells present on each plate and then corrected by an algorithm using vehicle-only control plates at the beginning and end of the compound plate stack.
Potency is the fitted concentration of half-maximal effect.

| SMILES | activity, negative = inhibition |
| --- | --- |
| Nc1nc2c(c(=O)[nH]1)N(C=O)[C@H](CNc1ccc(C(=O)N[C@@H](CCC(=O)O)C(=O)O)cc1)CN2 | 9.3% (inactive) |
| COc1ccc([C@@H]2CNC(=O)C2)cc1OC1CCCC1 | 9.55% (inactive) |

same assay, conditions: P. falciparum in erythrocytes, SYBR Green DNA, 72 h; at 12.8 µM (top of the series); parasite line B

| SMILES | activity, negative = inhibition |
| --- | --- |
| Nc1nc2c(c(=O)[nH]1)N(C=O)[C@H](CNc1ccc(C(=O)N[C@@H](CCC(=O)O)C(=O)O)cc1)CN2 | 7.79% (inactive) |
| COc1ccc([C@@H]2CNC(=O)C2)cc1OC1CCCC1 | -3.14% (inactive) |

same assay, conditions: P. falciparum in erythrocytes, SYBR Green DNA, 72 h; at 28.7 µM (top of the series); parasite line A

| SMILES | activity, negative = inhibition |
| --- | --- |
| OCC(O)C(O)C(O)CO (centres undefined) | 4.99% (inactive) |
| COc1ccc2c(c1OC)C(=O)OC2[C@H]1c2c(cc3c(c2OC)OCO3)CCN1C (some centres undefined) | 5.64% (inactive) |

same assay, conditions: P. falciparum in erythrocytes, SYBR Green DNA, 72 h; at 28.7 µM (top of the series); parasite line B

| SMILES | activity, negative = inhibition |
| --- | --- |
| OCC(O)C(O)C(O)CO (centres undefined) | 7.38% (inactive) |
| COc1ccc2c(c1OC)C(=O)OC2[C@H]1c2c(cc3c(c2OC)OCO3)CCN1C (some centres undefined) | 5.33% (inactive) |

same assay, conditions: P. falciparum in erythrocytes, SYBR Green DNA, 72 h; parasite line A

| SMILES | Potency |
| --- | --- |
| CCCCCCCCCCCC(CC1OC(=O)C1CCCCCC)OC(=O)C(CC(C)C)NC=O (centres undefined) | 355 nM (active) |
| COc1cccc2c1C(=O)c1c(O)c3c(c(O)c1C2=O)C[C@@](O)(C(=O)CO)C[C@@H]3O[C@H]1C[C@H](N)[C@H](OC2CCCCO2)[C@H](C)O1 (some centres undefined) | 3160 nM (active) |
| CCC(C(=O)O)C1CCC(C)C(C(C)C(O)C(C)C(=O)C(CC)C2OC3(C=CC(O)[C@@]4(CC[C@](C)(C5CC[C@@](O)(CC)C(C)O5)O4)O3)C(C)CC2C)O1 (some centres undefined) | 1000 nM (active) |

same assay, conditions: P. falciparum in erythrocytes, SYBR Green DNA, 72 h; parasite line B

| SMILES | Potency |
| --- | --- |
| CCCCCCCCCCCC(CC1OC(=O)C1CCCCCC)OC(=O)C(CC(C)C)NC=O (centres undefined) | 708 nM (active) |
| COc1cccc2c1C(=O)c1c(O)c3c(c(O)c1C2=O)C[C@@](O)(C(=O)CO)C[C@@H]3O[C@H]1C[C@H](N)[C@H](OC2CCCCO2)[C@H](C)O1 (some centres undefined) | 4470 nM (active) |
| CCC(C(=O)O)C1CCC(C)C(C(C)C(O)C(C)C(=O)C(CC)C2OC3(C=CC(O)[C@@]4(CC[C@](C)(C5CC[C@@](O)(CC)C(C)O5)O4)O3)C(C)CC2C)O1 (some centres undefined) | 1120 nM (active) |
